The record followed here is PubChem BioAssay (NCI).

Common to all, as to assay: NCI-60 one-dose screen, 48 h (100 = growth as untreated, 0 = no growth, -100 = all killed)
Settings in all cases: 10 µM unless noted

The test system of assay [1] is SK-MEL-2 melanoma.
The subject of assay [2] is EKVX NSCLC.
In assay [3] the test system is SN12C renal.
Assay [4] relates to UO-31 renal.
In assay [5] the test system is TK-10 renal.
Assay [6] concerns ACHN renal.
Assay [7] deals with CAKI-1 renal.
The test system of assay [8] is A498 renal.
In assay [9] the test system is CCRF-CEM leukemia.
In assay [10] the test system is MOLT-4 leukemia.
Assay [11] relates to SR leukemia.
Assay [12] deals with RPMI-8226 leukemia.
Assay [13] has as its system OVCAR-8 ovarian.
Assay [14] deals with OVCAR-5 ovarian.
Assay [15] concerns OVCAR-4 ovarian.
The subject of assay [16] is SK-OV-3 ovarian.
Assay [17] deals with IGROV1 ovarian.
Assay [18] concerns OVCAR-3 ovarian.
Assay [19] deals with HS 578T breast.
Assay [20] deals with NCI/ADR-RES ovarian.

The structures appear in SMILES notation. This is part of a sample that, as a whole, favours compounds with a hit. Of some 83,000 tested, about 20% had one in any assay.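 A percent growth of 40 corresponds to 60% growth inhibition; 0 means no net growth; -100 means all cells died. Active threshold: below 10.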 Values without a mark were called inactive. Activity calls are given as the source filed them.

With `O=C(CSc1nnc(-c2ccc(-c3nc4ccc(Cl)cc4[nH]3)cc2)o1)Nc1ccc(Br)cc1`, the growth in assay [1] was 5.03% (active); in [2], 41.9%; in [3], -22.3% (active); in [4], 36.6%; in assay [5], 75.9%; in [6] it was -69.1% (active). Besides, the growth in assay [7] is -25.1% (active); in assay [8] it was 162%; in [9], 9.42% (active); in assay [10], 13.9%; in assay [11], 17.1%; in assay [12], 8.9% (active). The growth was -31.8% (active) in assay [13]; 47.5% in assay [14]; 16% in assay [15]; 73% in assay [16]; 53.4% in assay [17]; 9.66% (active) in [18]. Besides, the results for the growth in assay [19] and in assay [20] were -0.329% (active) and 15%, respectively.

On to `COC(=O)c1cc(C(=O)C(C)(C)C)n2c3ccccc3c3ccccc3c12`, for which the growth is 93.3% in [1]; 101% in assay [2]; 95.5% in assay [3]; 84.7% in assay [4]; 121% in assay [5]; 89.7% in assay [6]. Also, the growth is 60.7% in assay [7]; 156% in assay [8]; 75.8% in [9]; 67.1% in [10]; 69.7% in assay [11]; 70.2% in [12]. For the same compound, the growth is 98.6% in assay [13]; 98.6% in assay [14]; 85.9% in assay [15]; 109% in [16]; 86.2% in [17]; 110% in assay [18]. For the same compound, the growth in [19] was 99.3%; in [20] it was 89.3%.

With `CC1CCc2c(sc3nc(SCC(=O)c4cccc([N+](=O)[O-])c4)n(-c4ccccc4)c(=O)c23)C1` (stereo not given), the growth is 94.6% in assay [1]; 88% in assay [2]; 57.1% in assay [3]; 91.5% in [4]; 72.3% in [5]; 31.3% in assay [6]. The growth in assay [7] is 12.4%; in assay [8], 115%; in [9] it was 61.8%; in assay [10], 60.2%; in assay [11], 49%; in assay [12] it was 84.1%. Also, the growth is 38.6% in assay [13]; 94.2% in assay [14]; 98% in [15]; 98.8% in [16]; 74.8% in assay [17]; 111% in [18]. In addition, the growth was 94.7% in assay [19] and 65% in assay [20].

Regarding `CCCCCCCCCc1ccc(C(=O)Nc2cc(C)ccc2C(=O)OC)cc1`, the growth was 111% in assay [1]; 109% in assay [2]; 101% in [3]; 98.4% in assay [4]; 121% in assay [5]; 109% in assay [6]. Moreover, the growth in assay [7] was 98.8%; in assay [8], 128%; in [9], 87.9%; in assay [10], 97.5%; in [11], 90.1%; in [12] it was 81.6%. Also, the growth is 110% in assay [13]; 111% in assay [14]; 94.5% in assay [15]; 107% in assay [16]; 118% in assay [17]; 124% in [18]. Moreover, the growth in [19] is 106%; in [20] it was 109%.

Consider `Clc1ccc(CNc2nc(SCCN3CCOCC3)nc3c2cnn3CC(Cl)c2ccc(Br)cc2)cc1` (stereo not given), for which the growth in assay [1] was 33.6%; in [2], 31.8%; in assay [3], 42.7%; in assay [4], 28.5%; in assay [5], 68.7%; in assay [6] it was 23.5%. The growth in assay [7] is 45%; in assay [8] it was 106%; in assay [9], 19.7%; in assay [10] it was -22.7% (active); in assay [11], -14.9% (active); in assay [12], 1.89% (active). Moreover, the growth in assay [13] is 44.3%; in [14], 75.5%; in assay [15], 44.6%; in assay [16] it was 62.5%; in [17] it was 67.9%; in assay [18] it was 56.5%. The values for the growth in assay [19] and in assay [20] were 49.4% and 34.5%, respectively.

With `N#C/C(=C1/C(=O)Nc2ccccc21)c1nnc(NC(=O)c2ccc(-n3c(=O)[nH]c4ccccc4c3=O)cc2)s1`, the growth in [1] is 57.7%; in assay [2], 38.9%; in assay [3], 33.1%; in assay [4], 29.5%; in assay [5], 84.3%; in [6] it was 28.2%. Further, the growth was 49.2% in assay [7]; 133% in [8]; 7.74% (active) in assay [9]; 0.108% (active) in [10]; 17% in assay [11]; 11.5% in [12]. Moreover, the growth in [13] was 40.2%; in [14], 63.5%; in [15], 31.2%; in [16], 75.1%; in [17], 38.7%; in [18], 25.6%. In addition, the growth in assay [19] is 55.6%; in assay [20], 22.9%.

On to `CS(=O)(=O)Nc1cc(-c2ccc3ncnc(Nc4ccc(OCc5cccnc5)c(Cl)c4)c3c2)cnc1Cl`, for which the growth in [1] was -76.7% (active); in [2], -24.4% (active); in [3], 8.19% (active); in assay [4], 23.2%; in [5], -27% (active); in [6] it was 32%. Further, the growth in assay [7] is 1.71% (active); in [8], -25.6% (active); in [9], 11%; in assay [10] it was -50.6% (active); in [11], -60.1% (active); in [12], -2.42% (active). In addition, the growth in assay [13] is 8.77% (active); in assay [14], 12.1%; in assay [15] it was 28.9%; in assay [16], -14.9% (active); in [17] it was -56.8% (active); in [18] it was -40.7% (active). The figures for the growth in assay [19] and in assay [20] were -25.3% (active) and 70.5%, respectively.

As to `O=C(CSc1nc2c(c(=O)[nH]1)CCCC2)Nc1ccccc1C(=O)O`, the growth in assay [1] was 98.9%; in assay [2], 99.2%; in [3], 93.3%; in [4], 82.3%; in assay [5] it was 106%; in [6], 106%. In addition, the growth in assay [7] is 89.5%; in assay [8], 173%; in assay [9], 101%; in assay [10] it was 99.3%; in assay [11], 88.5%; in [12] it was 104%. The growth in [13] was 109%; in [14], 106%; in [15], 125%; in assay [16], 106%; in assay [17], 110%; in assay [18], 91.7%. Also, the growth in assay [19] is 108%; in [20] it was 112%.
